# Source: PubChem (National Center for Advancing Translational Sciences (NCATS))
# TGFb SMAD3 inh = blocks TGF-b signaling. 410,000 compounds, 1.2% hits. HepG2 CAGA-GFP TGF-b/SMAD3 reporter, GFP fluorescence, 18 h; TGF-beta stimulated, 500 pg/mL final. Potency, µM (series often up to 46.1 µM), actives largely listed as inhibitors; further: nearly all actives have a fitted effect of over 65% in size
#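 HEPG2 CAGA-GFP cells (1000/well, DMEM with 1% FBS) were pre-incubated 2 h at 37 degrees C, given compound by pin tool, then stimulated with TGF-beta at 500 pg/mL final for 18 h before per-cell GFP fluorescence imaging.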
# HT1080 IDH1KD tx = kills HT-1080 cells with IDH1 knockdown; HT-1080 IDH1 knockdown viability, ATP luminescence, 48 h; Potency, µM (series often up to 46.1 µM), actives largely listed as cytotoxic; 360,000 compounds, 2% hits
#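 Assay cells: HT-1080 with IDH1 knockdown, 750 per well, RPMI/5% FBS. Exposure: 48 h at 37 °C following 2 h pre-incubation. Read: CellTiter-Glo luminescence; fitted concentration-response, curve class assigned.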
# KB-3-1 tox = KB-3-1 parental cell cytotoxicity; AID 1347075; 400,000 compounds, 1.4% hits; Potency, µM (doses to about 46.1 µM), usual class: cytotoxic; KB-3-1 viability, CellTiter-Glo ATP luminescence, 72 h; further: nearly all actives have a fitted effect of over 60% in size
#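 Here the drug-naive KB-3-1 line serves as comparator for MDR sub-line selectivity; cells received compound titrations, 72 h at 37 °C, then CellTiter-Glo readout.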
# HT1080-NT tox = kills 2HG-producing HT-1080-NT fibrosarcoma cells; HT-1080-NT fibrosarcoma viability, CellTiter-Glo ATP luminescence, 48 h; Potency, µM (series often up to 46.1 µM), usual class: cytotoxic; 360,000 compounds, 1.6% hits; AID 686970;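 further: NT is the 2HG producing partner of a matched IDH1 knockdown line; nearly all actives have a fitted effect of over 55% in size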
#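 Luminescent CellTiter-Glo readout after 48 hours of compound exposure at 37 degrees C defined viability of HT-1080-NT cells. Activity was normalized to DMSO wells and cell-free media wells; concentration-response curves were fitted and assigned curve classes.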
# HepG2 viability = kills HepG2 cells in TGF-b inhibitor counter-screen; HepG2 CAGA-GFP viability, ATP luminescence, 18 h; Potency, µM (titrated, usually from 46.1 µM), usual class: cytotoxic; 410,000 compounds, 0.76% hits; AID 588856
#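 HepG2 CAGA-GFP cells (1000/well, DMEM with 1% FBS) received compound, then TGF-beta at 500 pg/mL final, and were incubated 18 hours at 37 degrees C. Viability was read by CellTiter-Glo luminescence. Media-only wells were set as complete cell-killing and DMSO as no toxicity.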
# KB-V1 MDR tox = kills drug-selected multidrug resistant KB-V1 cells; KB-V1 MDR cells viability, CellTiter-Glo, 72 h; Potency, µM (highest dose often 46.1 µM), usual class: cytotoxic; 400,000 compounds, 3.4% hits; AID 1347076; further: nearly all actives have a fitted effect of over 60% in size
#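 Compound-treated KB-V1 multidrug-resistant cells, 72 h, 37 degrees C; viability by CellTiter-Glo. Fitted qHTS curves give the values.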
# Numbers stand for hits; 0 = inactive; ? = inconclusive; - = no result shown; ! = not confirmed by another sample. Sampled rows, rich in hits. Any-hit rate of the full collection: about 6.6%. The call rests on the fitted dose curve; in most records, active means well fitted curve in the direction sought with a large enough effect; inconclusive means small, poorly fitted or top-dose-only effect, or another doubt; inactive means no such curve, though single readings can be large; an effect the other way counts as inactive or inconclusive.
SMILES,TGFb SMAD3 inh,HT1080 IDH1KD tx,KB-3-1 tox,HT1080-NT tox,HepG2 viability,KB-V1 MDR tox
CCNc1nc(N)nc(-c2cc(Cl)ccc2O)n1,?,23.1µM,?,16.4µM,0,?
CCCNC(=O)C1(C)CCN(C(=O)c2c(Cl)cccc2Cl)C1 (stereo not drawn),0,0,0,0,0,0
Cc1cccc(C)c1OCC(=O)NCC1(N2CCOCC2)CCCCC1,?,-,-,-,0,-
Cc1ccc(S(=O)(=O)NCc2ccccc2)cc1C(=O)N1CCCCCCC1,0,0,0,0,0,9.2µM
Cc1ccc(OCCSc2nc3ccccc3n2CC(=O)N2CCCCC2)c(C)c1,?,-,?,-,0,11.6µM
COc1cc2ccccc2cc1C(=O)Nc1ccc(N2CCN(C)CC2)cc1,0,?,?,?,13µM,?
COc1cccc(CNC(=O)c2ccc(-n3c(C)cc4c3CCCC4)cc2)c1,0,-,0,-,0,?
COc1ccc(NC(=O)/C=C\C(=O)N(c2ccc(C(C)C)cc2)C(C(=O)NCc2ccco2)c2ccc(C)cc2)cc1 (stereo not drawn),?,-,-,-,0,-
COc1ccccc1C(=O)Nc1cccc(C(=O)OCc2cc(=O)n3cc(C)sc3n2)c1,0,-,-,-,0,-
COc1ccc(-c2ccc(NS(=O)(=O)c3ccc(F)c(C(F)(F)F)c3)cc2)nn1,0,-,0,-,0,0
O=C(N/N=C/c1ccc(F)cc1)c1cc(-c2ccco2)nc2ccccc12,?,16µM,?,?,0,?
COc1cc(CNC(=O)c2ccc3nc(Cc4ccccc4)oc3c2)cc(OC)c1OC,?,-,26µM,-,0,0
CCCOc1ccccc1C(=O)Nc1ccc(-c2nc3ccc(C)cc3s2)cc1,0,-,0,-,0,0
CCOc1ccc(CCNc2cc(C)nc3ncnn23)cc1OCC,0,0,0,0,0,0
Cc1ccc(-c2cc3ncc(C(=O)c4cc([N+](=O)[O-])ccc4O)cn3n2)cc1,?,-,16µM,-,0,0
NNC(=O)/C(=N/Nc1ccccc1)S(=O)(=O)c1ccc(Cl)cc1,0,?,18.4µM,?,0,0
Cn1c(CN2CCCCC2)nc2cc(NC(=O)c3ccc(F)cc3)ccc21,0,0,?,0,0,20.6µM
O=C(Cn1cc(COc2c(F)c(F)cc(F)c2F)nn1)c1ccc(O)cc1,0,0,0,0,0,0
CCCS(=O)(=O)c1c(S(=O)(=O)CCC)c2c(C)cccn2c1C(=O)N/N=C/c1cc(O)cc(O)c1,0,7.31µM,?,?,0,0
CC(C)(C)c1ccc(-c2nc(C=O)c3ccccn23)cc1,0,0,0,0,0,16µM
COc1ccc(C(=O)CSc2nc(=O)n(Cc3cccnc3)c3c2CCC3)cc1,0,0,0,0,0,15µM
Cc1c(CNC(=O)c2nn3c(c2Cl)NC(c2ccccc2)CC3C(F)(F)F)cnn1C (stereo not drawn),0,0,0,0,0,20.6µM
CC1=C(C(=O)N(C(C)C)C(C)C)CC(CC(=O)NCc2cccs2)C(=O)N1CCC1=CCCCC1 (stereo not drawn),?,0,0,0,0,?
CC1CC(C)CN(c2nc3c(c(=O)[nH]c(=O)n3C)n2CCCSc2nc3ccccc3s2)C1 (stereo not drawn),0,0,0,0,0,4.1µM
Cc1ccc(-n2cnc3cc(C(=O)NCc4ccc(F)cc4)ccc32)c(C)c1,?,-,0,-,0,0
SMILES,TGFb SMAD3 inh,HT1080 IDH1KD tx,KB-3-1 tox,HT1080-NT tox,HepG2 viability,KB-V1 MDR tox
Cc1ccc(-c2cc(C(=O)N/N=C/c3ccc([N+](=O)[O-])o3)c3ccccc3n2)o1,14µM,?,0,?,11µM,?
CCc1nc2ccc(C(=O)NCCC(C)C)cn2c1N(CCN(C)C)CC1CC1,0,0,0,0,0,0
CC(C)(C)c1ccc(OCC(=O)N/N=C/c2cc(Br)ccc2OC(=O)c2ccco2)cc1,0,0,?,0,0,7.3µM
CC(=O)Nc1ccc(-c2ccnc3c2CC(C)(C(=O)NCc2ccco2)O3)cc1 (stereo not drawn),0,2.6µM,10µM,?,0,0
C=CCn1c(SCC(=O)N(C)CC(=O)Nc2ccc(C)cc2)nnc1-c1ccncc1,0,0,0,0,0,0
COc1cccc(CNC(=O)CSc2ncc(S(=O)(=O)c3ccc(Br)cc3)c(=O)[nH]2)c1,0,-,0,-,0,?
Cn1c(=O)[nH]c(=O)c2c1nc(N1CCCCC1)n2CCCSc1nnnn1-c1ccccc1,0,0,0,0,0,9.2µM
CCCCCOc1ccc2oc(=O)c3c(c2c1)CCCN3C(=O)CN1CCCC(C(=O)OCC)C1 (stereo not drawn),0,23.1µM,?,?,0,?
O=C(CSc1nnc2scc(-c3ccccc3)n12)Nc1ccc(Cl)cc1,0,-,0,-,0,0
CC/C(=N\NC(N)=O)c1ccc(OC)c(OC)c1,0,0,0,0,0,?
Cc1ccccc1Oc1nc2c(c(=O)n(C)c(=O)n2C)n1Cc1ccc(Br)cc1,0,-,0,-,0,0
CN1c2ccccc2C(C)(C)C12CC(c1cccc(S(=O)(=O)N3CCCC3)c1)=NO2 (stereo not drawn),0,0,?,0,0,6.51µM
COc1ccccc1OCC(=O)NCCSCc1cccc(Cl)c1,0,0,0,0,0,0
COc1ccc2nc(NC(=O)CCn3cccc3)sc2c1,0,?,0,0,0,18.4µM
COC(=O)c1c(NC(=O)CN2CCN(Cc3ccc4c(c3)OCO4)CC2)sc(C)c1C,0,?,?,?,0,?
S=C1Cc2ccccc2N1,5.6µM,5.2µM,5.8µM,4.6µM,8.9µM,?
COc1ccc(CNC(=O)Cn2ccc3cc(S(=O)(=O)N4CCCCCC4)ccc32)cc1OC,0,-,0,-,0,0
COC(=O)c1c(C)sc(-c2c(-c3ccc(F)cc3)[nH]c3[nH]c(=O)[nH]c(=O)c23)c1O,0,-,0,-,0,0
NC(=O)c1cc(S(=O)(=O)N2CCN(c3ccc(F)cc3)CC2)cs1,0,-,0,-,0,0
Cc1ccc2nc(-c3ccc(NC(=O)Cc4cccs4)cc3)[nH]c2c1,?,?,0,?,0,0
CC1(C(=O)NS(=O)(=O)c2cccc(C#N)c2)CCN1C(=O)c1ccco1 (stereo not drawn),0,0,0,0,0,0
CC(C)c1cc(C(=O)OCC(=O)NC(=O)NCc2ccco2)c(O)c(C(C)C)c1,?,25.9µM,?,23.1µM,0,?
COc1ccccc1Cc1c(C(C)(C)C)nc2c3ccccc3ccn12,?,13µM,?,?,0,0
CCOc1ccc(NC(=O)CN(C)C(=O)c2ccccc2OCCOc2ccccc2)cc1OCC,0,0,0,0,0,2.3µM
